Choline anaer gr: blocks anaerobic gram-negative growth on choline; Gram-negative bacterium anaerobic choline minimal medium, absorbance growth; active compounds read low; calls only; 0.2% of 55,000 active; AID 1963822; call rule not given here
Active calls of the source: *; i = inactive; + = active, no number; ! = repeats disagree. The entries come from a sample that favours hits as a whole.

SMILES | Choline anaer gr
CCCCN(C)c1ccc(NC(=O)C2CC2)c(C(=O)O)c1 | i
COc1ccc(Cc2nn3c(-c4cccnc4)nnc3s2)cc1 | i
Fc1ccccc1-c1nn2c(-c3ccccn3)nnc2s1 | i
Fc1ccc(-c2noc(CSc3ccc(-c4ccccc4F)nn3)n2)cc1 | i
CC(C)(C)c1csc(-c2csc(S(=O)(=O)Nc3ccc(F)c(Cl)c3)c2)n1 | i
CN1CCN(CCNc2nc(C3CC3)nc3c2CCC3)CC1 | i
Cc1c2c(nn1-c1ccc(SCC(=O)NC(C)C)nn1)CCC2 | i
Cc1nc(CN2C(=O)COc3ccc(S(=O)(=O)N4CCCC4)cc32)no1 | i
Cc1noc(C)c1C1CCCN1C(=O)c1cc(C2CC2)on1 (centres undefined) | +
Cn1c(=O)[nH]c(=O)c2c1nc1n2CCCN1c1ccc(Cl)cc1 | i
Brc1ccc(-c2ccc(SCc3nc(-c4ccc5c(c4)OCO5)no3)nn2)cc1 | i
CC/C=C\C/C=C\C/C=C\CCCCCCCCCC(=O)O | +
Clc1cccc(-c2noc3ncnc(NCc4ccc5c(c4)OCO5)c23)c1 | i
CCOc1ccccc1NC(=O)N(C)CCc1noc(COc2ccc(Cl)cc2)n1 | i
CCc1cc(Cl)c(OC)c(C(=O)NC[C@@H]2CCCN2CC)c1O | +!
COc1cccc(C2C3=C(CC(c4ccc(O)cc4)CC3=O)Nc3onc(C)c32)c1 (centres undefined) | i
CCCc1cc(=O)[nH]c(-n2nc(C)cc2NC(=O)c2ccc(C(C)(C)C)cc2)n1 | i
Cc1cc(C(=O)N2CCCC2c2c(C)noc2C)no1 (centres undefined) | i
CC1(C)C(=O)N(CC(=O)N2CCCC2)c2ccccc21 | i
O=C(NCc1ccc(F)c(Cl)c1)C1CCCN(c2ncnc3c2oc2ccccc23)C1 (centres undefined) | i
O=C(CCC1=NS(=O)(=O)c2ccccc2N1)NCc1ccc(F)cc1 | i
CCCSc1nc2c(c(=O)[nH]1)C(c1ccc(C(C)C)cc1)C(C(=O)OC)=C(C)N2 (centres undefined) | i
CCCc1cc(C2CCCN2C(=O)Nc2ccsc2C(=O)OC)no1 (centres undefined) | i
CO[C@@]12[C@H](COC(N)=O)C3=C(C(=O)C(C)=C(N)C3=O)N1C[C@@H]1N[C@@H]12 | +!
Cc1cc(C)cc(NC(=O)CC2(CC3=NS(=O)(=O)c4ccccc4N3)CCCC2)c1 | i
SMILES | Choline anaer gr
CCN1CCCC1CNC(=O)c1c(O)c(Cl)cc(Cl)c1OC (centres undefined) | i
CCCCN(C)c1ccc(NC(=O)c2ccccc2Cl)c(C(=O)O)c1 | +
CCC(=O)N1CCCC1C(=O)N1CCCN(C)CC1 (centres undefined) | +
O=C(Nc1nc2ccccc2s1)c1ccc(S(=O)(=O)N2CCc3ccccc3C2)cc1 | i
Cn1cc(C2=C(c3cn(CCCSC(=N)N)c4ccccc34)C(=O)NC2=O)c2ccccc21 | i
COCCNC(=O)c1sc(COc2cccc(C)c2)nc1C | i
Cc1nc2sccn2c(=O)c1NC(=O)Cc1ccc(Cl)cc1 | i
CCCCNC(=O)C1CCCN(c2ncnc3c2oc2ccccc23)C1 (centres undefined) | i
CC(C)NC(=O)c1cc2ccc3cccnc3c2[nH]1 | i
O=C(O)CCC/C=C/C[C@@H]1[C@@H](/C=C/[C@@H](O)COc2cccc(C(F)(F)F)c2)[C@H](O)C[C@@H]1O | i
CCc1cc(C(Nc2cccc(C)n2)c2ccsc2)c(NC(=O)c2ccccc2)s1 (centres undefined) | i
CSc1ccc2c(c1)N(CCC1CCCCN1C)c1ccccc1S2 (centres undefined) | i
CN1CCN(c2ccc(NC(=O)c3ccccc3Cl)c(C(=O)O)c2)CC1 | i
CCCN1CCN(c2ccc(NC(=O)c3ccccc3Cl)c(C(=O)O)c2)CC1 | i
Cc1nc2scc(C)n2c(=O)c1NC(=O)Cc1ccc(Cl)cc1 | +
CC1(C)S[C@@H]2[C@H](NC(=O)Cc3ccccc3)C(=O)N2[C@H]1C(=O)O | i
O=C1CCCN1CCCNc1nc(C2CC2)nc2c1CCC2 | i
Oc1ccc(C2NCCc3c2[nH]c2ccc(Cl)cc32)cc1 (centres undefined) | +
C=Cc1ccc(Cn2nc(-c3ccc(OC)cc3)c3c(C)onc3c2=O)cc1 | i
COc1ccc(-c2onc(C)c2C)cc1S(=O)(=O)Nc1cccnc1 | i
COc1ccc(C(=O)Nc2sc3c(c2-c2nc4ccccc4s2)CCN(C(C)C)C3)cc1OC | +
CCCCC[C@H](O)CC[C@H]1[C@H](O)CC(=O)[C@@H]1CCCCCCC(=O)O | +!
Cc1[nH]c(C(=O)N2CCCC(C(=O)NC3CCCCC3)C2)c(C)c1C(=O)OC(C)C (centres undefined) | i
CCCc1cc(C2CCCN2S(=O)(=O)CCC)no1 (centres undefined) | i
Cc1oc2ncnc(N3CCC(C(=O)NC4CCCC4)CC3)c2c1C | i
SMILES | Choline anaer gr
CN1CCCN(c2ccc(NC(=O)c3ccccc3Cl)c(C(=O)O)c2)CC1 | i
CN(C)CCC=C1c2ccccc2Sc2ccc(Cl)cc21 | +
CCCCCCC/C=C\CCCCCCCCC(=O)O | i
C#CCOc1ccc(C2Nc3c(C)cc(C)cc3[C@H]3OCC[C@@H]23)cc1 (some centres undefined) | i
CCCCC(CC)CNC(=O)c1ccc(N2CCCS2(=O)=O)cc1 (centres undefined) | i
Clc1ccc(-c2noc(CSc3ccc(-c4ccc5c(c4)OCO5)nn3)n2)cc1 | i
Cc1cc(C2CCCN2C(=O)c2cnn3cccnc23)no1 (centres undefined) | i
Cc1ccc(Cl)cc1NS(=O)(=O)c1cc(-c2nc(C(C)(C)C)cs2)cs1 | i
CCc1onc(C)c1C1CCCN1C(=O)c1cc(C2CC2)on1 (centres undefined) | i
CCCCN(C)c1ccc(NS(=O)(=O)c2ccc(Br)cc2)c(C(=O)O)c1 | i
O=C(O)CC1C(=O)NCCN1Cc1cccc(F)c1 (centres undefined) | i
O=c1[nH]c2cc3c(cc2c(=O)n1CCCc1nc(-c2cccc(Cl)c2)no1)OCO3 | i
CCC(=O)N1CCCN(S(=O)(=O)CC)CC1 | i
CCCCC/C=C\C/C=C\C/C=C\C/C=C\CCCC(=O)O | i
O=C(O)c1cc(NS(=O)(=O)c2cccc(F)c2)ccc1N1CCN(c2cccc(Cl)c2)CC1 | i
CCCOc1ccc(-c2noc(Cc3nc(-c4ccccc4)cs3)n2)cc1 | i
CCN1CCc2nc(NC(=O)c3ccc(S(=O)(=O)N4CCc5ccccc5C4)cc3)sc2C1 | +
Cc1cc(OCc2nc(C)c(C(=O)NCc3ccc4c(c3)OCO4)s2)ccc1Cl | i
O=C(CN1C(=O)C(c2ccccc2)Oc2cccnc21)NCCCN1CCC(N2CCCCC2)CC1 (centres undefined) | i
CCCCOc1ccc(CN2CCCC2c2cc(CCC)on2)cc1 (centres undefined) | i
Cc1ccc(NC(=O)CSCc2nc3cccnc3n2C2CCCCC2)cc1 | i
CC(C)(O/N=C(\C(=O)N[C@@H]1C(=O)N2C(C(=O)[O-])=C(C[n+]3ccccc3)CS[C@H]12)c1csc(N)n1)C(=O)O | i

Screening results: PubChem BioAssay, ICCB-Longwood Screening Facility, Harvard Medical School
